# Anthrax LF inh2 = inhibitors of Bacillus anthracis lethal factor protease; P15917; inhibition, % at 10 µM; multiplex microsphere protease cleavage assay, LF; 360,000 compounds, 0.12% hits; further: plate controls were buffer without enzyme for full effect and enzyme alone for no effect
# Target sequence (P15917 whole entry, looked up): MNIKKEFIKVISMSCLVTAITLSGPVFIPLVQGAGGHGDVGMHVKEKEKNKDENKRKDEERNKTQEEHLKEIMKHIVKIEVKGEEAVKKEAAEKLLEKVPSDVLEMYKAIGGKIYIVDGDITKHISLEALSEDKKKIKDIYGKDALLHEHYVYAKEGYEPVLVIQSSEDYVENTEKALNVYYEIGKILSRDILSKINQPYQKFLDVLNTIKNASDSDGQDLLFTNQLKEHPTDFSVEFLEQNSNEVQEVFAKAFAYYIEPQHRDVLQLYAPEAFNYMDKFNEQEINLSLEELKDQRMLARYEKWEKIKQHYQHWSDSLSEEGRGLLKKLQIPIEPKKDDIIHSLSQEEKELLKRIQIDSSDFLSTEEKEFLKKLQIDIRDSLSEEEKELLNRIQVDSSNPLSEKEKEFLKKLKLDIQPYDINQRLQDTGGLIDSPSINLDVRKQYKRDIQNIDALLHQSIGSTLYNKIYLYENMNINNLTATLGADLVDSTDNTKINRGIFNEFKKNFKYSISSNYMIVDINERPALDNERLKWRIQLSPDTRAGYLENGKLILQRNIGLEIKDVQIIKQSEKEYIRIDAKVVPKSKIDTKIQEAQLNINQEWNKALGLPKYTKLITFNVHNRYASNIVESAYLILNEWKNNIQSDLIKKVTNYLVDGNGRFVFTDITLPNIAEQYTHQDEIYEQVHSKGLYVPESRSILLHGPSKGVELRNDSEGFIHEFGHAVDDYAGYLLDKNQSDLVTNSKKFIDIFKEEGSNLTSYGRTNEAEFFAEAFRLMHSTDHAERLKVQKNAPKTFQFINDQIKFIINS
# BoNT-A LC inh2 = BoNT A light chain protease inhibition; AID 588499; multiplex microsphere protease substrate cleavage, flow cytometry; 360,000 compounds, 0.17% hits; inhibition, % at 10 µM; further: plate controls were buffer without enzyme for full effect and enzyme alone for no effect
# SARS 3CLpro inh = SARS-CoV 3CLpro protease inhibition. P0C6X7. recombinant SARS-CoV 3CLpro, quenched FRET peptide cleavage. inhibition, % at 6 µM. 290,000 compounds, 0.14% hits. AID 1706; in the data active means inhibition above about 12%
# BJeLR viability = kills HRASV12-expressing BJeLR cells; AID 1554; BJeLR (HRASV12) viability, CellTiter-Glo ATP luminescence, 48 h; inhibition, % (no concentration beside the values); 300,000 compounds, 0.17% hits; in the data active means inhibition above about 50%; inconclusive means no clear call, values can overlap the other calls
# Autofluor counter = counter-screen for toxin protease inhibitors: compound fluorescence | compound autofluorescence counterscreen, microsphere flow cytometry; hits give high values | fluorescence intensity (concentration not given with the values) | 360,000 compounds, 3.1% hits | AID 624483; in the data active means fluorescence intensity above about 16000; inconclusive means no clear call, values can overlap the other calls
# BoNT-F LC inh = inhibitors of Botulinum neurotoxin F light chain protease; Multiplex microsphere protease cleavage assay, flow cytometry; AID 588497; inhibition, % at 10 µM; 360,000 compounds, 0.22% hits; in the data active means inhibition above about 35%, passing the limit was not always enough; inconclusive means no clear call, values can overlap the other calls; further: plate controls were buffer without enzyme for full effect and enzyme alone for no effect
# * hit, by the source's call; ? = inconclusive; . = no result shown. A selection: hits, their analogues and other compounds. The true share with any hit is near 3.6%. Unless noted, no stated cut-off is given here; in the data, active means inhibition above about 30%; inconclusive means no clear call, values can overlap the other calls; inactive means below that.
SMILES,Anthrax LF inh2,BoNT-A LC inh2,SARS 3CLpro inh,BJeLR viability,Autofluor counter,BoNT-F LC inh
Cc1cc(C(=O)OCC(=O)NCc2ccccc2)c2ccccc2n1,-1.7,3.7,.,.,5922,3.6
O=C(N/N=C/c1ccncc1)c1ccncc1,-2.9,-0.3,.,.,2837,-7.8
COc1ccc(NC(=O)CN(C)C(=O)c2sc3cc(Cl)ccc3c2Cl)cc1,0.0,0.8,.,2.3,5181,-5.5
Cc1cc(C)nc(N2N=C(C(C)(C)C)CC2=O)n1,1.6,?,-4.6,-7.8,23425*,-1.6
CC(=O)N1CCN(c2cc(N3CCc4ccccc4C3)c(F)cc2[N+](=O)[O-])CC1,-3.9,-4.9,-1.5,2.3,17226*,-8.5
C=CCn1c(SCC(=O)N2CCCCCC2)nc2ccccc2c1=O,-2.1,-1.0,-2.9,-7.4,5884,-2.3
CCCSc1nc2sc3c(c2c(=O)[nH]1)CCN(Cc1ccccc1)C3,24.3,32.3*,7.1,-6.3,8728,?
CCOC(=O)Cc1csc(NC(=O)c2c(-c3c(F)cccc3Cl)noc2C)n1,-4.7,4.1,2.7,4.9,21863*,5.3
O=C(c1ccco1)N1CCN(c2ccc(S(=O)(=O)N3CCCC3)cc2)CC1,0.8,-0.1,2.6,-13.8,22603*,0.1
COc1ccc(NC(=O)c2ccc(S(=O)(=O)N(C)C)cc2)cc1,-4.5,0.1,4.0,8.8,3406,2.1
COC(=O)c1ccc(NC(=O)CN(C)S(=O)(=O)c2ccc(OC)c(C)c2)cc1,-4.3,-3.7,6.0,-5.8,24716*,-8.4
Cc1ccc(OCC(=O)N2CCCC(CCC(=O)N(C)CCc3ccccn3)C2)cc1 (stereo unspecified),-0.7,0.1,1.3,0.5,2294,-0.8
O=C(NC1CCCCCC1)c1ccc([N+](=O)[O-])s1,-4.4,3.0,.,.,?,8.4
COc1ccc(Cl)cc1N/C(N)=N/c1nc(CSc2ccc(C)cc2)cc(=O)[nH]1,-1.0,1.4,0.3,1.0,23248*,-2.5
CC(=O)Nc1ccc(S(=O)(=O)NCC2CCC(C(=O)NCCCN(C)Cc3ccccc3)CC2)cc1 (stereo unspecified),-0.3,-1.7,-11.7,4.2,5322,-3.0
O=C1c2ccccc2C(=O)N1Cc1nc(-c2ccccc2)no1,-1.1,-3.5,.,7.3,21600*,-5.3
O=C(NCCc1ccccc1)c1ccc(CS(=O)(=O)Cc2ccccc2F)o1,2.8,2.8,0.5,-22.1,18882*,4.6
OC1(c2ccc(F)cc2)CCNC1 (stereo unspecified),-1.4,0.1,-0.3,-10.3,23064*,-0.9
Nc1c(C(O)(C(F)(F)F)C(F)(F)F)ccc2ccccc12,-6.7,-4.1,6.1,4.7,17206*,-7.2
O=[N+]([O-])c1ccc(NCCNCCOc2nonc2-c2ccccc2)c([N+](=O)[O-])c1,-6.3,-0.9,4.9,3.7,3129,-9.7
COc1ccc(NC(=O)Nc2ccc(OC)cc2)cc1,6.5,0.9,-2.8,9.0,2403,4.3
CCN(Cc1ccccc1)C(=O)Cn1cnc2c1c(=O)n(C)c(=O)n2C,2.4,?,-0.2,-6.0,20794*,-4.1
COc1cc2nc(C3CC3)n(NC(=O)c3ccc(F)cc3)c(=O)c2cc1OC,-0.9,?,-0.3,-12.3,24457*,-3.1
O=C(CCC1CC(=O)Nc2ccccc21)NCc1ccc(F)cc1 (stereo unspecified),1.0,1.6,4.7,-11.3,18975*,3.3
Cc1cc(C)n(CCC(=O)N2c3ccccc3CC2C)n1 (stereo unspecified),.,.,-4.3,4.0,.,.
SMILES,Anthrax LF inh2,BoNT-A LC inh2,SARS 3CLpro inh,BJeLR viability,Autofluor counter,BoNT-F LC inh
CN(C)CCCn1c(-c2ccccc2)nc(=S)c2c1CCCC2,-14.1,?,3.8,-8.5,19594*,-31.8
COc1ccc(-c2ccc(-c3nnc(-c4cc(OC)ccc4OC)o3)cc2)cc1,0.8,?,-4.0,-1.2,22687*,-0.5
CCOC(=O)N1CCN(C(=S)NC(C)(C)C)CC1,-0.6,-2.1,0.5,-5.9,22858*,-4.3
CCc1c(C)c2c(C)nn(-c3ccccc3)c2[nH]c1=O,-0.8,0.5,-1.1,3.6,3325,17.1
COc1ccc2occ(C(=O)c3coc4ccc(O)c(CN(C)C)c34)c2c1,-0.9,0.2,-0.8,-2.1,23271*,-2.9
O=C(Cc1ccc(F)cc1)Nc1ccc(Cl)cn1,3.2,-1.6,6.4,1.3,3520,10.1
O=C(O)c1cn(-c2ccccc2)c(=O)c2ccccc12,-2.6,0.1,1.2,-12.4,2861,2.4
Cc1ccccc1NC(=O)Cn1nc(-c2ccccc2)nc1-c1ccccc1,-0.3,0.7,0.5,7.1,16150*,1.1
CC(=O)NC(Cc1ccc(F)cc1)C(=O)N1CCN(C(=O)NCc2ccccc2)CC1 (stereo unspecified),-5.9,-0.9,-2.5,5.7,20125*,-1.2
Cc1cc(=O)oc(C)c1C(=O)NCCN1CCOCC1,-3.5,?,-0.4,-11.1,22773*,0.7
COc1ccc(/C=C(\C#N)C(=O)NCC(c2ccc(F)cc2)N2CCOCC2)cc1 (stereo unspecified),-7.9,-0.6,-3.5,1.9,4725,3.9
Cc1nn(-c2ccccc2)c(C)c1C(=O)OCc1ccc(C#N)cc1,-3.2,-1.6,2.5,-3.2,4362,?
COc1ccccc1CC(=O)Nc1cc2oc3ccccc3c2cc1OC,3.0,4.7,0.9,1.8,3972,34.5*
Cc1ccc(Cc2ccccc2C(=O)O)cc1,-2.4,0.1,.,.,3679,-3.2
O=C(Nc1nnc(-c2ccccc2)s1)c1cc(S(=O)(=O)N2CCOCC2)c(Cl)cc1Cl,-1.7,?,9.0,0.5,23535*,1.0
COc1ccc(CN2C(=O)C(O)(CC(=O)c3ccc4c(c3)OCO4)c3ccccc32)cc1OC (stereo unspecified),-4.4,5.1,2.9,-14.2,22009*,4.4
c1ccc(CCNc2c3c(nc4ncnn24)CCC3)cc1,-6.8,2.0,7.1,1.2,22631*,0.1
CC1CN(Cc2nc3c(c(=O)n(C)c(=O)n3C)n2Cc2ccccc2)CC(C)O1 (stereo unspecified),-1.1,-0.7,-3.0,0.6,6003,-8.5
S=C(NC1CCCCC1)c1ccc2c(c1)OCO2,-1.7,4.6,-0.1,-4.8,20422*,5.1
O=C(/C=C/c1ccccc1)NNC(=O)C1CC1,-3.6,4.0,3.3,6.2,21872*,4.1
Brc1ccc(-n2c(SCc3nc4ccccc4[nH]3)nnc2-c2ccncc2)cc1,0.7,0.8,3.2,-6.6,2809,-13.0
COc1ccc(C(=O)NN2CCCCC2)cc1OC,2.3,?,0.6,0.2,22220*,2.1
Cc1nn(C)cc1/C=C/C(=O)c1ccccc1,-3.9,-1.4,-3.1,-5.1,16636*,-1.9
C[C@@H]1CN([C@@H](C)CO)C(=O)c2cc(NC(=O)Nc3ccccc3)ccc2O[C@@H](C)CCCCO[C@H]1CN(C)C(=O)Nc1ccc(C(F)(F)F)cc1,-5.6,-1.0,.,.,3998,-7.8
